Reference: PubChem BioAssay AID652058 (Broad Institute, 2013)
Hit rate of the full screen: of about 1,200 compounds, about 870 (72%) were called active. Inconclusive results (about 3%) are left out.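 Rule for the calls: active = every test run fits a falling curve whose half-maximal concentration is at most twice the top valid dose; inconclusive = runs disagree, or flat 30 to 70% inhibition, or poor fit; inactive = every run inactive: flat, rising or weaker potency.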 So high a share suggests a set chosen from earlier hits. These entries were drawn from the full list. Potency and affinity values are given separately.

assay: ZM109 Env clade C HIV-1 fusion inhibitors, dose response, HeLa effector, CEM target cells, luciferase, cherry-pick (AID 652058); conditions: HeLa Env/CEM cell fusion, 16-24 h; series mostly up to 35 µM;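 note: 0% = neutral control wells and -100% = maraviroc 300 nM wells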

Activity change, negative = inhibition, inactive:
O=C(c1ccc(Cl)cc1)N1CCCCC(Sc2nnc(-c3ccc4c(c3)OCO4)o2)C1=O (stereo not drawn)
O=C(C[C@H]1C[C@H]2c3cc(NC(=O)Cc4ccncc4)ccc3O[C@H]2[C@@H](CO)O1)NCc1ccncc1
COc1cccc(S(=O)(=O)N[C@H]2CC[C@H](CC(=O)NCc3ccncc3)O[C@@H]2CO)c1
Cn1c(-c2ccc(Cl)cc2)ccc(C#N)c1=O
Cc1onc(-c2ccccc2)c1C(=O)OCCOc1cccc(Cl)c1
Cn1cccc1C(=O)OCC(=O)NCCc1ccc(S(N)(=O)=O)cc1
Cn1c(=O)c2c(nc(NCCc3ccccc3)n2Cc2ccccc2)n(C)c1=O
COc1ccc(S(=O)(=O)N2CCCCC2)cc1NC(=O)CCCOc1ccc(C)cc1
CCOC(=O)CN1CCCc2nc(C)c(C)cc21
COCc1[nH]nc2c1C(c1ccc(F)cc1)N(Cc1ccccc1)C2=O (stereo not drawn)
CC(=O)Nc1ccc(C(=O)OCC(=O)NC(=O)NCc2ccccc2)cc1
CCN(CC)S(=O)(=O)c1ccc(NC(=O)Nc2cccc(C(F)(F)F)c2)cc1
CCN(CC)S(=O)(=O)c1cccc(NC(=O)c2ccc(-n3nc(C)cc3C)cc2)c1
CC(C)(C)c1ccc(-n2ncc3c2CCCC3NC(=O)CN2CCCC2=O)cc1 (stereo not drawn)
C[C@H](CO)N1C[C@H](C)[C@H](CN(C)S(=O)(=O)c2ccccc2)Oc2cc(Br)ccc2S1(=O)=O
CC(C)(C)c1ccc(OCCC(=O)Nc2cccc(S(=O)(=O)N3CCOCC3)c2)cc1
CCc1nc(N2CCCCC2)c2oc3ccccc3c2n1
CCc1nc(N2CCCCC2C)c2oc3ccccc3c2n1 (stereo not drawn)
NC(=S)c1ccc(OCCCc2ccccc2)cc1 111% [at 8 µM]
O=C1c2cccc(OCc3ccc(F)cc3)c2CCN1Cc1ccccc1
Nc1ncn([C@H]2C[C@H](O)[C@@H](CO)O2)c(=O)n1
Nc1nc2c(ncn2[C@@H]2O[C@H](C(=O)NCC(c3ccccc3)c3ccccc3)[C@@H](O)[C@H]2O)c(=O)[nH]1
O=S(=O)(NC1CC1)c1ccc(S(=O)(=O)N2CCCc3ccccc32)cc1
O=C(Cn1ncc2c(=O)oc3ccccc3c21)N1CCC(N2CCCCC2)CC1
O=C(CCNC(=O)c1ccc(Br)cc1)NNC(=O)COc1ccccc1F
O=C(NCCc1ccccc1)c1ccc2c(c1)OCCO2
CC(=O)c1c(C)[nH]c(C(=O)OCCCCN2C(=O)c3ccccc3C2=O)c1C
CC(C)C#Cc1ccc2c(c1)O[C@@H](CN(C)C(=O)C1CCCCC1)[C@H](C)CN([C@H](C)CO)S2(=O)=O
COc1ccc(-c2ccc3c(c2)[C@@H]2[C@@H](CCN2C(=O)NC2CCCC2)[C@H](CO)N3C)cc1
N#CCSc1nnc(-c2sc3ccccc3c2Cl)o1
C[C@@H]1CN([C@H](C)CO)S(=O)(=O)c2ccc(-c3ccccc3)cc2O[C@@H]1CN(C)Cc1ccccc1
CCOc1ccc(NC2c3ccccc3C(=O)N2Cc2ccco2)cc1 (stereo not drawn)
Cc1ccc(S(=O)(=O)N(C)C[C@H]2Oc3ccc(NC(=O)Nc4cccc5ccccc45)cc3C(=O)N([C@H](C)CO)C[C@@H]2C)cc1
C[C@@H]1CN([C@H](C)CO)C(=O)c2cc(NC(=O)Nc3ccccc3)ccc2O[C@@H]1CN(C)S(=O)(=O)c1ccccc1
COc1ccccc1C#Cc1ccc([C@H]2[C@H](C#N)N(C(=O)C3CCCC3)[C@H]2CO)cc1
CCCCS(=O)(=O)N1CCN(C(=O)C(=O)c2cccc(C(F)(F)F)c2)CC1
COc1ccc(C)cc1NC(=O)CCNS(=O)(=O)c1ccc2c(c1)CC(C)N2C(C)=O (stereo not drawn)
COc1ccc(NC(=O)C(=O)NCC2CCCN2S(=O)(=O)c2cccs2)cc1 (stereo not drawn)
O=C(Nc1ccc(C(=O)OC2CCCCC2)cc1)c1ccncc1
Cc1cccc(/C=N\Nc2cn[nH]c(=O)c2Cl)c1
COc1ccc(NC(=O)CN2CCC(C(N)=O)(N3CCCCC3)CC2)cc1
O=C(Nc1cccc(F)c1)N[C@@H]1CC[C@H](CCNS(=O)(=O)c2cccc(Cl)c2)O[C@@H]1CO
O=C(CCN1CCCCC1)N[C@@H]1CC[C@@H](CCn2cc(-c3ccccc3)nn2)O[C@@H]1CO
O=C(Cc1ccncc1)N[C@H]1CC[C@@H](CCn2cc(-c3ccccc3F)nn2)O[C@@H]1CO
CN(C)Cc1cn(CC[C@@H]2CC[C@H](N)[C@H](CO)O2)nn1
COc1ccc(-c2cn(CC[C@H]3CC[C@H](NS(=O)(=O)c4ccccc4C)[C@H](CO)O3)nn2)cc1
O=C(Nc1cccc(F)c1)N[C@H]1CC[C@@H](CCNS(=O)(=O)c2cccc(Cl)c2)O[C@H]1CO
COc1ccc(-c2c(C)nn3c(C(F)(F)F)cc(C)nc23)cc1
CCCNC(=O)C[C@@H]1C[C@H]2c3cc(NC(=O)c4cccnc4)ccc3O[C@H]2[C@H](CO)O1
Cc1cccc(C)c1N(CC(O)Cn1c2ccccc2c2ccccc21)S(C)(=O)=O (stereo not drawn)
CCNC(=O)C[C@@H]1CC[C@@H]2[C@H](COC[C@@H](O)CN2C(=O)c2ccccn2)O1
O=C(Nc1nc(-c2ccc3c(c2)OCO3)cs1)c1ccncc1
CS(=O)(=O)N1CCc2cc(-c3csc(NC(=O)Cc4cccs4)n3)ccc21
CCOC(=O)[C@@H]1[C@H]2COc3cc(OC)ccc3[C@H]2N2C(=O)N(c3cccc(F)c3)C(=O)[C@@]12C
O=C(C[C@@H]1C[C@@H]2c3cc(NS(=O)(=O)c4ccc(F)cc4)ccc3O[C@@H]2[C@H](CO)O1)NCc1ccccc1F
O=C(C[C@@H]1C[C@@H]2c3cc(NC(=O)Nc4ccccc4)ccc3O[C@@H]2[C@@H](CO)O1)NCc1ccccc1
COc1ccccc1CNC(=O)C[C@H]1C[C@@H]2c3cc(NC(=O)c4cccnc4)ccc3O[C@@H]2[C@@H](CO)O1
O=C(C[C@@H]1C[C@@H]2c3cc(NC(=O)c4ccc5c(c4)OCO5)ccc3O[C@@H]2[C@@H](CO)O1)NCc1ccc(Oc2ccccc2)cc1
